Screening results deposited in PubChem BioAssay by National Center for Advancing Translational Sciences (NCATS).
Pf Dd2 inh – qHTS Primary assay for Inhibitors of Plasmodium falciparum Dd2 growth in vitro | P. falciparum Dd2 growth, SYBR Green, 72 h | Potency, µM (top dose mostly 28.9 µM), hits mostly inhibitors | 4.3% of 120,000 active; active = well fitted inhibition curve with a large enough effect; note: nearly all actives have a fitted effect of over 65% in size
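Readout: SYBR Green fluorescence, 485 nm excitation, 535 nm emission, after ~16 h lysis at 37C. Before that, Dd2-infected red cells (2.5% hematocrit) grew 72 h with compound, 29 uM top final concentration.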
Hits are given with their value; [ ] = another dose, or the depositor's remark. Only a selection was taken, and hits are over-represented in it overall.

Screening CC(C)CN1C(=O)c2cccn2CC1C(=O)NCc1cccs1 (stereo not given) returned Pf Dd2 inh inactive.
For Cc1ccc(-c2ncc[nH]2)o1 the results were Pf Dd2 inh inactive.
Clc1ccccc1C1(c2ccnc(C3CCCC3)n2)CCNCC1 was read as Pf Dd2 inh 4µM.
For COc1cccc(-c2nc(SCC(=O)Nc3ccc4c(c3)OCO4)c(-c3ccccc3)[nH]2)c1 the results were Pf Dd2 inh inactive.
CCC(=O)N1Cc2ccccc2CC2(CCN(CC3CCNCC3)C2)C1 (stereo not given) was read as Pf Dd2 inh inactive.
COc1ccc(C(=O)N2C(C(=O)N3CCCC3)COC23CCN(C(=O)Cc2ccccc2)CC3)cc1 (stereo not given) was read as Pf Dd2 inh inactive.
Cc1ccc(C2Cn3nnc(-c4nc(-c5ccc6c(c5)OCO6)no4)c3CO2)c(C)c1 (stereo not given) was read as Pf Dd2 inh inactive.
Screening CCN1CCC2(Cc3ccccc3CN(C(=O)Cc3ccccc3)C2)C1 (stereo not given) returned Pf Dd2 inh 11.2µM.
Screening Cc1cnc(CC2CCN(S(=O)(=O)c3ccccc3)C2)n1C(C)C (stereo not given) returned Pf Dd2 inh 3.16µM.
CN(C)C[C@@H]1CN(Cc2ccccc2)C[C@H]1NC(=O)c1cn(C)cn1 was read as Pf Dd2 inh inactive.
Screening O=C(NCC1CC1)[C@H]1CN(Cc2ccccc2)C[C@H]1C(=O)O returned Pf Dd2 inh inactive.
`COCCN1Cc2[nH]nc(-c3ccsc3)c2CC1=O` gave Pf Dd2 inh inactive.
For CN(C)c1ccc(C(CNS(=O)(=O)c2ccc(Cl)cc2)N2CCCC2)cc1 (stereo not given) the results were Pf Dd2 inh 13µM.
O=C(NC1CCCCC1)c1ccc(CSc2nc3ccncc3n2Cc2cccc(F)c2)cc1 was read as Pf Dd2 inh 11µM.
Screening CN(C)C[C@@H]1CN(S(C)(=O)=O)C[C@H]1NC(=O)c1ccc(F)cc1F returned Pf Dd2 inh inactive.
O=C(c1ccn[nH]1)N1CCC(c2noc(COc3ccc(F)cc3)n2)C1 (stereo not given) was read as Pf Dd2 inh inactive.
For CN(Cc1ccc(OC(F)(F)F)cc1)Cc1cccn1C the results were Pf Dd2 inh inactive.
For Cc1ccc(C(=O)N2CCCC(n3cc(-c4nc(C(C)C)no4)nn3)C2)cc1C (stereo not given) the results were Pf Dd2 inh inactive.
For CCCCNC(=O)Cc1csc2nc(C)c(-c3cc(C)n(-c4ccc(C)cc4)n3)c(=O)n12 the results were Pf Dd2 inh inactive.
`CCCCn1cc(S(=O)(=O)c2cc(C)ccc2C)c(=O)c2cc(F)c(F)cc21` gave Pf Dd2 inh inactive.
For CC(C)CN1C(=O)c2cccn2CC1CNC(=O)c1ccc(F)cc1 (stereo not given) the results were Pf Dd2 inh inactive.
Screening CC(=O)N1CCC(Oc2ccccc2-c2nc(-c3ccccc3)no2)C1 (stereo not given) returned Pf Dd2 inh inactive.
Screening N#Cc1ccc(C(=O)Nc2cccc(-c3nnc4n3CCCC4)c2)cc1 returned Pf Dd2 inh 1.3µM.
`O=C(CSCc1ccc(F)cc1)N1CCN(c2ccccc2F)CC1` gave Pf Dd2 inh inactive.
COc1ccc(C(=O)N2CCC(Oc3cccnc3)C2)cc1 (stereo not given) was read as Pf Dd2 inh inactive.
For Cc1cccc(NC(=O)Cn2c(=O)n(CC3CCC(C(=O)NCCc4ccccc4)CC3)c(=O)c3ccccc32)c1C (stereo not given) the results were Pf Dd2 inh inactive.
For O=C1CN(C(=O)Cc2ccccc2)C(c2ccc(F)cc2)c2cc(Br)ccc2N1 (stereo not given) the results were Pf Dd2 inh inactive.
Screening C=CCNC(=O)c1ccc(-c2nnc3ccc(NC(=O)C4CCC4)cn23)cc1 returned Pf Dd2 inh 3.2µM.
For CN1C[C@H](O)C[C@H]1c1nnc2n1CCN(C(=O)CCc1c[nH]c3ccccc13)CC2 the results were Pf Dd2 inh inactive.
Screening Cc1ccccc1CN1C(=O)c2ccccc2Sc2ccc(C(=O)N3CCOCC3)cc21 returned Pf Dd2 inh inactive.
CCCCn1c(SCC(=O)Nc2cccc(OC)c2)nc2c(sc3ccccc32)c1=O was read as Pf Dd2 inh inactive.
For COCCc1noc(C2CCCN(C(=O)Cn3ncc4ccccc4c3=O)C2)n1 (stereo not given) the results were Pf Dd2 inh inactive.
`COc1ccc(-c2nc(C(C)C)nc3c2CCN(C(=O)c2ccc(F)cc2)CC3)cc1` gave Pf Dd2 inh 11.2µM.
COc1ccc(NC(=O)c2nn(C)c3c2CSc2ccc(C)cc2-3)cc1OC was read as Pf Dd2 inh inactive.
For CN(C)C(=O)c1ccc(OC2CCN(C(=O)c3ccccc3F)CC2)nc1 the results were Pf Dd2 inh inactive.
For COc1ccc(NC(=O)c2ccco2)cc1NC(=O)COc1ccc(C)cc1C the results were Pf Dd2 inh 2.82µM.
Screening CCO[C@H]1CN(Cc2cnc(SCc3ccccc3)nc2)C[C@@H]1O returned Pf Dd2 inh inactive.
For CCc1ccccc1NC(=O)c1cc(S(=O)(=O)NC2CCCC2)ccc1F the results were Pf Dd2 inh inactive.
For COc1ccc(-c2cc(-c3cn[nH]c3)c3cncn3c2)cn1 the results were Pf Dd2 inh inactive.
Screening CC(C)=CCN1CCC2(CCC(CNc3ncncn3)O2)CC1 (stereo not given) returned Pf Dd2 inh inactive.
`CC(C)c1nccc(-c2c(-c3ccccc3)ncn2CCCN2CCOCC2)n1` gave Pf Dd2 inh inactive.
`CN1[C@@H](CCC(=O)N2CCC(O)CC2)CNC(=O)[C@@H]2[C@H]1CCN2Cc1ccc(F)cc1` gave Pf Dd2 inh inactive.
`COCCNC(=O)[C@@H]1C[C@H](Oc2cccnc2)CN1C(=O)c1ocnc1C` gave Pf Dd2 inh inactive.
`COc1ccc2cc(C(=O)NCC(=O)N3CCCCCCNC(=O)CC3c3ccccc3)[nH]c2c1` (stereo not given) gave Pf Dd2 inh 14.1µM.
For CCNC(=O)CCc1c(C)nn(-c2ccccc2)c1Oc1ccccc1 the results were Pf Dd2 inh inactive.
Screening COc1ccc(N2CCN(CCCNC(=O)c3ccc4nc(N5CCCCC5)sc4c3)CC2)cc1 returned Pf Dd2 inh inactive.
Screening Cn1cc(C2CCN(C(=O)c3sc(Cl)c(Cl)c3Cl)CC2)c2ccccc21 returned Pf Dd2 inh 7.9µM.
`CN(C)c1ccc(CN2CCC(c3nc4ccncc4[nH]3)C2)cc1` (stereo not given) gave Pf Dd2 inh inactive.
For O=C1NC2(CCN(Cc3ccccc3)C2)COc2ccccc21 (stereo not given) the results were Pf Dd2 inh 10µM.
`C[C@@H](NC(=O)C1CCCC1)c1c(-c2ccc(Cl)cc2)noc1C(=O)O` gave Pf Dd2 inh inactive.
For N#Cc1ccc(C(=O)N2CCc3n[nH]c(=O)n3CC2)cc1 the results were Pf Dd2 inh inactive.
`Cc1ccc(CCNC(=O)c2cc3sccc3n2Cc2ccc(C)cc2)cc1` gave Pf Dd2 inh inactive.
